# Measurements from PubChem BioAssay (EPA / NIEHS).
# Where “and” joins values, the source holds several entries; their conditions need not be identical. Equal values may be shown once. Results filed as inconclusive are left out. More than one record can exist for a structure, and the calls need not agree. Calls of active or inactive are those of the source. The calls were made as follows, unless noted: active = hit-call score of the fitted dose curve at least 0.9, where 1 is the maximum; inconclusive = response in the unintended direction; inactive = score below 0.9.
# Experiment: CCTE_Shafer_MEA_acute_AB: CCTE's Alamar Blue Assay for Cytotoxicity in the Neural Acute Assay, Shafer Lab (AID 2284069);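 also: active compounds lower the viability signal compared with DMSO wells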
# Conditions: not given
# Summary of the method: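 Cytotoxicity endpoint for acute MEA exposures of primary rat cortical neurons on day 13 or 15. Resazurin reduction is read fluorescently at 544/590 nm, with DMSO as the negative-control baseline.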
SMILES,outcome,AC50
O=C(O)C(F)(F)C(F)(F)C(F)(F)C(F)(F)C(F)(F)C(F)(F)C(F)(F)C(F)(F)C(F)(F)C(F)(F)F,inactive,–
CCC(C)(C)c1ccc(O)c(C(C)(C)CC)c1,–,35.4 µM (active)
CCN1CCC2(CC1)COc1cc3c(cc12)N(C(=O)c1ccc(-c2ccc(-c4nnc(C)o4)cc2C)cc1)CC3,–,17.2 µM (active)
C=C(C)C(=O)[O][Sn]([CH2]CCC)([CH2]CCC)[CH2]CCC,–,4.69 µM (active)
O=C(Nc1ccc2[nH]ccc2c1)c1cc2cc(F)ccc2n1Cc1cccc(F)c1,inactive,–
CC(C)(OO)c1ccccc1,inactive,–
CC(=O)[O][Hg][c]1ccccc1,–,20 µM (active)
CC(C)(c1ccccc1)c1ccc(O)c(C(C)(C)c2ccccc2)c1,inactive,–
CCCCCCCCc1ccc(O)cc1,inactive,–
O=C1C2(Cl)C3(Cl)C4(Cl)C(Cl)(Cl)C5(Cl)C3(Cl)C1(Cl)C5(Cl)C24Cl (configuration not stated),inactive,–
CCOP(=S)(OCC)SCSP(=S)(OCC)OCC,inactive,–
ClC1(Cl)C2(Cl)C3(Cl)C4(Cl)C(Cl)(Cl)C5(Cl)C3(Cl)C1(Cl)C5(Cl)C24Cl (configuration not stated),inactive,–
CCC(=O)C(CC(C)N(C)C)(c1ccccc1)c1ccccc1 (configuration not stated),inactive,–
CC(C)(C)CC(C)(C)c1ccc(O)cc1,inactive,–
COC(=O)Cc1ccccc1,inactive,–
CC(C)(C)c1cc(O)ccc1O,inactive,–
C[C@]12CCC(=O)C[C@@H]1CC[C@@H]1[C@@H]2CC[C@]2(C)[C@@H](O)CC[C@@H]12,inactive,–

# Experiment: UKN5_HCS_SBAD2_neurite_outgrowth: University of Konstanz (UKN) Leist Lab Neurite Outgrowth Assay in human iPSC-derived immature Dorsal Root Ganglia Neurons (UKN5) (AID 2284070; active = hit-call score of the fitted dose curve at least 0.9, where 1 is the maximum; inactive = score below 0.9)
# Conditions: actives raise or lower the signal
# Summary of the method: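 Human iPSC-derived immature DRG neurons (SBAD2) on Matrigel with CHIR99021 (1.5 uM), SU5402 (5 uM), DAPT (5 uM); compounds added 1 h post-seeding for 24 h. Calcein-AM neurite area imaged; bidirectional fit vs DMSO.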
SMILES,AC50,outcome
C=C(C)C(=O)[O][Sn]([CH2]CCC)([CH2]CCC)[CH2]CCC,0.127 µM (active),–
CCOP(=S)(OCC)Oc1nc(Cl)c(Cl)cc1Cl,–,inactive
O=C1C2(Cl)C3(Cl)C4(Cl)C(Cl)(Cl)C5(Cl)C3(Cl)C1(Cl)C5(Cl)C24Cl (configuration not stated),14.6 µM (active),–

# Experiment: CCTE_Shafer_MEA_dev_AB: CCTE's Alamar Blue Assay for Cytotoxicity in the Neural Network Formation Assay, Shafer Lab (AID 2284083);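 also: resazurin reduction fluorescence as viability of cultured neurons; twelve days of exposure from plating with re-dosing on DIV 5 and 9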
# Conditions: not given
# Summary of the method: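 Cytotoxicity companion to the developmental MEA: primary rat cortical neurons, 12-day exposure starting day 0, compound refreshed DIV 5 and 9; resazurin fluorescence, fitted against DMSO vehicle.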
SMILES,AC50,outcome
COP(=O)(OC)O/C(=C\Cl)c1cc(Cl)c(Cl)cc1Cl,50 µM (active),inactive
Cn1sc(Cl)cc1=O,5.49 µM (active),–
C=C(C)C(=O)[O][Sn]([CH2]CCC)([CH2]CCC)[CH2]CCC,0.0915 µM (active),–
CC(=O)[O][Hg][c]1ccccc1,0.022 µM (active),–
CCOP(=S)(OCC)Oc1nc(Cl)c(Cl)cc1Cl,18.2 µM (active) and 22.5 µM (active) and 24 µM (active),–
O=C1C2(Cl)C3(Cl)C4(Cl)C(Cl)(Cl)C5(Cl)C3(Cl)C1(Cl)C5(Cl)C24Cl (configuration not stated),8.77 µM (active),–
ClC1(Cl)C2(Cl)C3(Cl)C4(Cl)C(Cl)(Cl)C5(Cl)C3(Cl)C1(Cl)C5(Cl)C24Cl (configuration not stated),2.83 µM (active),–
CCC(=O)C(CC(C)N(C)C)(c1ccccc1)c1ccccc1 (configuration not stated),–,inactive
CC(C)(C)c1cc(O)ccc1O,15.2 µM (active),–

# Experiment: CCTE_Shafer_MEA_acute_LDH: CCTE's Lactate Dehydrogenase Assay for Cytotoxicity in the Neural Acute Assay, Shafer Lab (AID 2284086);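 also: active means LDH release rises above DMSO vehicle level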
# Conditions: not given
# Summary of the method: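 Primary rat cortical neurons on 48-well MEA plates, treated on day 13 or 15 post-plating. After the 40-min recording with compound, medium LDH release was read by absorbance at 490 nm. Gain of signal was fitted against DMSO negative control.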
row,SMILES,outcome
1,O=C(O)C(F)(F)C(F)(F)C(F)(F)C(F)(F)C(F)(F)C(F)(F)C(F)(F)C(F)(F)C(F)(F)C(F)(F)F,inactive
2,CCC(C)(C)c1ccc(O)c(C(C)(C)CC)c1,inactive
3,CC(=O)OC(c1ccccc1)C(Cl)(Cl)Cl (configuration not stated),inactive
4,C=C(C)C(=O)[O][Sn]([CH2]CCC)([CH2]CCC)[CH2]CCC,inactive
5,O=C(Nc1ccc2[nH]ccc2c1)c1cc2cc(F)ccc2n1Cc1cccc(F)c1,inactive
6,CC(C)(OO)c1ccccc1,inactive
7,CC(=O)[O][Hg][c]1ccccc1,inactive
8,CC(C)(c1ccccc1)c1ccc(O)c(C(C)(C)c2ccccc2)c1,inactive
9,CCCCCCCCc1ccc(O)cc1,inactive
10,O=C1C2(Cl)C3(Cl)C4(Cl)C(Cl)(Cl)C5(Cl)C3(Cl)C1(Cl)C5(Cl)C24Cl (configuration not stated),inactive
11,CC(C)(C)CC(C)(C)c1ccc(O)cc1,inactive
12,COC(=O)Cc1ccccc1,inactive
13,O=C(O)C(Cl)(Cl)Cl,inactive
14,CC(C)(C)c1cc(O)ccc1O,inactive
15,C[C@]12CCC(=O)C[C@@H]1CC[C@@H]1[C@@H]2CC[C@]2(C)[C@@H](O)CC[C@@H]12,inactive

# Experiment: CCTE_Shafer_MEA_dev_mutual_information_norm: CCTE's Neural Network Formation Assay for Mutual Information Normalization, Shafer Lab (AID 2284091; active = hit-call score of the fitted dose curve at least 0.9, where 1 is the maximum; inactive = score below 0.9;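 as to AC50: mutual information between electrodes summarised as area under curve across four recording days; potency is for a decrease in mutual information relative to DMSO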)
# Conditions: not given
# Summary of the method: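 Primary rat cortical neurons on PEI-coated 48-well MEA plates, 1.5 x 10^5 cells/well, exposed from day 0 through day 12 with re-dosing at DIV 5 and 9. Mutual information between electrodes recorded days 5, 7, 9, 12; trapezoidal AUC, loss-of-signal fit versus DMSO.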
SMILES,outcome,AC50
O=C(O)C(F)(F)C(F)(F)C(F)(F)C(F)(F)C(F)(F)C(F)(F)C(F)(F)C(F)(F)C(F)(F)C(F)(F)F,inactive,–
O=C(O)C(F)(F)C(F)(F)C(F)(F)C(F)(F)C(F)(F)C(F)(F)F,inactive,–
COP(=O)(OC)O/C(=C\Cl)c1cc(Cl)c(Cl)cc1Cl,inactive,–
Cn1sc(Cl)cc1=O,–,3.45 µM (active)
C=C(C)C(=O)[O][Sn]([CH2]CCC)([CH2]CCC)[CH2]CCC,–,0.0123 µM (active)
CC(=O)[O][Hg][c]1ccccc1,–,0.0082 µM (active)
CCOP(=S)(OCC)Oc1nc(Cl)c(Cl)cc1Cl,inactive,23.2 µM (active) and 15 µM (active)
O=C1C2(Cl)C3(Cl)C4(Cl)C(Cl)(Cl)C5(Cl)C3(Cl)C1(Cl)C5(Cl)C24Cl (configuration not stated),–,0.125 µM (active)
ClC1(Cl)C2(Cl)C3(Cl)C4(Cl)C(Cl)(Cl)C5(Cl)C3(Cl)C1(Cl)C5(Cl)C24Cl (configuration not stated),–,2.05 µM (active)
CCC(=O)C(CC(C)N(C)C)(c1ccccc1)c1ccccc1 (configuration not stated),–,6.23 µM (active)
CC(C)(C)c1cc(O)ccc1O,–,2.1 µM (active)
